Results: the supplement of paper PMC10849652
Targets with a hit are over-represented here; the source holds about 7,900 in all. About 0.6% of all pairs of compound and target were hits.

What was measured:
Test in all cases: log2 fold change, soluble protein after heating vs DMSO (PISA); higher = thermal stabilisation; K562 cells, 10 uM, 30 min; active = over 0.2 and 3.5 SD of the protein, either way, in both replicates (recomputed)
[1] = compound: CS(=O)(=O)c1ccc(-c2cnc(N)c(C(=O)Nc3ccccc3)n2)cc1
Summary of the method: (§1)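 Soluble protein was quantified by TMTpro 16plex LC-MS/MS after channel sums were equalised. It was obtained as the supernatant after 21,000xg for 90 min from pooled aliquots of K562 cells (2×10^6 cells/mL, 10 μM compound, 30 min) heated for 3 min across 48°C-58°C and extracted in PBS with 0.5% NP-40 at 4°C. Thermal stability values are relative to control samples and come from duplicates. They are given as log2 fold changes.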

[2] = compound: C[C@@H](Oc1cc(-c2cnn(C3CCNCC3)c2)cnc1N)c1c(Cl)ccc(F)c1Cl [crizotinib]
Summary of the method: as §1

[3] = compound: C[C@@H]1COCCN1C2=NC(=NC(=C2)C3(CC3)S(=O)(=O)C)C4=C5C=CNC5=CC=C4
Summary of the method: as §1

[4] = compound: C[C@H](C1=CC=C(C=C1)C(=O)NC2=C3C=CNC3=NC=C2)N
Summary of the method: as §1

[5] = compound: C[C@H](Nc1ncnc2nc[nH]c12)c1cc2cccc(Cl)c2c(=O)n1-c1ccccc1 [duvelisib]
Summary of the method: as §1

[6] = compound: Cc1cc(Nc2cc(CN3CCOCC3)c3nc(C)c(Cc4ccc(Cl)cc4F)n3n2)n[nH]1 [gandotinib]
Summary of the method: as §1

[7] = compound: Cc1cc(Nc2cc(N3CCN(C)CC3)nc(Sc3ccc(NC(=O)C4CC4)cc3)n2)n[nH]1 [tozasertib]
Summary of the method: as §1

[8] = compound: Cc1cc(SCc2sc(-c3ccc(C(F)(F)F)cc3)nc2C)ccc1OCC(=O)O
Summary of the method: as §1

[9] = compound: Cc1ccc(-n2nc(C(C)(C)C)cc2NC(=O)Nc2ccc(OCCN3CCOCC3)c3ccccc23)cc1 [doramapimod]
Summary of the method: as §1

[10] = compound: Cc1ccc(C(=O)N(CCCN)[C@@H](c2nc3cc(Cl)ccc3c(=O)n2Cc2ccccc2)C(C)C)cc1 [ispinesib]
Summary of the method: as §1

[11] = compound: Cc1ccc(NC(=O)c2ccc(CN3CC[C@H](N(C)C)C3)c(C(F)(F)F)c2)cc1Nc1nccc(-c2cncnc2)n1 [bafetinib]
Summary of the method: as §1

[12] = compound: Cc1cccc(CC(=O)N2CCc3c2ccc(-c2cn(C)c4ncnc(N)c24)c3F)n1
Summary of the method: as §1

[13] = compound: Cc1cn(-c2cc(NC(=O)c3ccc(C)c(Nc4nccc(-c5cccnc5)n4)c3)cc(C(F)(F)F)c2)cn1 [nilotinib]
Summary of the method: as §1

[14] = compound: Cc1nc(Nc2n[nH]c3c2CN(C(=O)N[C@H](CN(C)C)c2ccccc2)C3(C)C)c2sccc2n1
Summary of the method: as §1

[15] = compound: Cc1nc(Nc2ncc(C(=O)Nc3c(C)cccc3Cl)s2)cc(N2CCN(CCO)CC2)n1 [dasatinib]
Summary of the method: as §1

[16] = compound: Cc1ncc(-c2ccnc(Nc3ccc(S(C)(=O)=O)cc3)n2)n1C(C)C
Summary of the method: as §1

[17] = compound: Cn1cc(-c2ccc3c(c2)CCN3C(=O)Cc2cccc(C(F)(F)F)c2)c2c(N)ncnc21
Summary of the method: as §1

[18] = compound: Cn1cc(-c2ccc3nnc(C(F)(F)c4ccc5ncccc5c4)n3n2)cn1
Summary of the method: as §1

[19] = compound: Cn1cncc1[C@@](N)(c1ccc(Cl)cc1)c1ccc2c(c1)c(-c1cccc(Cl)c1)cc(=O)n2C [tipifarnib]
Summary of the method: as §1

[20] = compound: FC(F)(F)c1ccc(/C=C/c2nc(COc3ccc(CCCCn4ccnn4)cc3)co2)cc1 [mubritinib]
Summary of the method: as §1

Measured: log2 fold change

PRMT3 (UniProt O60678)
inactive: [1] -0.067 | [2] -0.137 | [3] -0.002 | [4] -0.058 | [5] -0.028 | [6] -0.156 | [7] 0.002 | [8] 0.111 | [9] -0.037 | [10] -0.02 | [11] 0.048 | [12] 0.034 | [13] -0.155 | [14] 0.011 | [15] -0.153 | [16] -0.02 | [17] -0.044 | [18] -0.004 | [19] -0.126 | [20] 0.081

PRKAB1 (UniProt Q9Y478)
Sequence of UniProt Q9Y478 (Q9Y478 whole entry, looked up): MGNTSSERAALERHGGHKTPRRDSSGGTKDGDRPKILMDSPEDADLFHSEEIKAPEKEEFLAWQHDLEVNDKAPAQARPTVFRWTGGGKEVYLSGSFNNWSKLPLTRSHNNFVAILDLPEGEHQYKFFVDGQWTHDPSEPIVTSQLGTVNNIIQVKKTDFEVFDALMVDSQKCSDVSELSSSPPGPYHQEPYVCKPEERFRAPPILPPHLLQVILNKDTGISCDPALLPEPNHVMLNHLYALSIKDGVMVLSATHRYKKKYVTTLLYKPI
active: [2] -0.252
inactive: [1] 0.013 | [3] 0.029 | [4] -0.063 | [5] 0.01 | [6] -0.057 | [7] -0.013 | [8] 0.069 | [9] 0.013 | [10] -0.013 | [11] -0.154 | [12] 0.006 | [13] -0.119 | [14] -0.162 | [15] -0.037 | [16] -0.007 | [17] 0.04 | [18] -0.026 | [19] 0.008 | [20] -0.104

POLR3B (UniProt Q9NW08)
Sequence of UniProt Q9NW08 (Q9NW08 whole entry, looked up): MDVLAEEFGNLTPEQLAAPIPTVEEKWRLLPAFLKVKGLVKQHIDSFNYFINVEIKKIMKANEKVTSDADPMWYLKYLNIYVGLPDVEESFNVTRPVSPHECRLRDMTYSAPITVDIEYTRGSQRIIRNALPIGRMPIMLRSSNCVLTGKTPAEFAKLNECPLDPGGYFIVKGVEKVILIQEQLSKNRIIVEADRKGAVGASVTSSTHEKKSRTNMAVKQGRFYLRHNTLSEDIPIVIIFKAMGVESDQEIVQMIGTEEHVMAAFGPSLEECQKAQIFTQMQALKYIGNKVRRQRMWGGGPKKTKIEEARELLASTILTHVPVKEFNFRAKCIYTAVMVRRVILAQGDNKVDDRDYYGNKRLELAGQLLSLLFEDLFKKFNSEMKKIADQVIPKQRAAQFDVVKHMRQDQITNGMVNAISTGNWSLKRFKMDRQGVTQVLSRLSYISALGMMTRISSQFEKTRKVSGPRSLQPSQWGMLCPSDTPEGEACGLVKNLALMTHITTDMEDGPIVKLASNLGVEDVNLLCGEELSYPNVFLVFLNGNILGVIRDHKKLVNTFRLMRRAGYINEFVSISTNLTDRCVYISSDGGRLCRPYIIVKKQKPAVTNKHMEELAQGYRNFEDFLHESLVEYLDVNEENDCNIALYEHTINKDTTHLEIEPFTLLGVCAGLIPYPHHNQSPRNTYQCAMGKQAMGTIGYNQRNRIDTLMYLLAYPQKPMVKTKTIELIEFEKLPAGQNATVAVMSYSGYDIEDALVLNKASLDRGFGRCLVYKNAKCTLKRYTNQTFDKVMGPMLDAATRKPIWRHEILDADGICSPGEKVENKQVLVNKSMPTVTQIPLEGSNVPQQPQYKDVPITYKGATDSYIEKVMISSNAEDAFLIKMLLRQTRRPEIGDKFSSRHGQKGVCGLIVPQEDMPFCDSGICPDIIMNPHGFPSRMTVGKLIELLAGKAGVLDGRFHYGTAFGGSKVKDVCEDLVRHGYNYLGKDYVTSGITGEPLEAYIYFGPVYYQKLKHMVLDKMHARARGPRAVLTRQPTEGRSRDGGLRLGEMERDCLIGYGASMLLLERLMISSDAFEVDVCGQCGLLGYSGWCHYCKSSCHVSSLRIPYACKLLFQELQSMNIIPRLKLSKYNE
inactive: [1] 0.038 | [2] -0.111 | [3] -0.004 | [4] 0.034 | [5] 0.007 | [6] -0.07 | [7] 0.101 | [8] 0.085 | [9] 0.03 | [10] -0.183 | [11] 0.104 | [12] 0.045 | [13] -0.111 | [14] -0.285 | [15] -0.238 | [16] -0.028 | [17] -0.059 | [18] 0.089 | [19] -0.108 | [20] -0.086

PTRH2 (UniProt Q9Y3E5)
Sequence of UniProt Q9Y3E5 (Q9Y3E5 whole entry, looked up): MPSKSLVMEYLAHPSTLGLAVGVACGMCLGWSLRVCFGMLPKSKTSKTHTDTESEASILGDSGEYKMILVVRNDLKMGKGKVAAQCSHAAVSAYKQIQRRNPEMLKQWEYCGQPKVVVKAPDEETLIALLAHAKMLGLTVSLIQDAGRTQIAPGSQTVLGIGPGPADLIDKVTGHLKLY
inactive: [1] 0.02 | [2] 0.081 | [3] 0.061 | [4] -0.098 | [5] 0.051 | [6] -0.02 | [7] 0.001 | [8] -0.001 | [9] -0.074 | [10] 0.181 | [11] -0.022 | [12] 0.017 | [13] 0.039 | [14] -0.011 | [15] -0.004 | [16] 0.046 | [17] 0.044 | [18] -0.019 | [19] 0.042 | [20] -0.009

PIP4P2 (UniProt Q8N4L2)
Sequence of UniProt Q8N4L2 (Q8N4L2 whole entry, looked up): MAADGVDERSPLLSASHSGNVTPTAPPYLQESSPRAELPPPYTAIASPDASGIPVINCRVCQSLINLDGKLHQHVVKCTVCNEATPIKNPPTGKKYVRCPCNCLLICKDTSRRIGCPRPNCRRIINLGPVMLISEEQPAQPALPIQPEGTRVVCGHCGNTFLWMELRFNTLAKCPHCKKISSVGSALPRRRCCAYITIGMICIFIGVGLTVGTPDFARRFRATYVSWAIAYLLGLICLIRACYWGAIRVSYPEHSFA
active: [2] -0.3 | [10] -0.569
inactive: [1] -0.057 | [3] 0.013 | [4] -0.058 | [5] 0.068 | [6] 0.017 | [7] -0.041 | [8] 0.013 | [9] -0.032 | [11] -0.083 | [12] -0.111 | [13] 0.013 | [14] -0.003 | [15] 0.055 | [16] -0.026 | [17] -0.03 | [18] 0.014 | [19] 0.024 | [20] 0.005

PRKAB2 (UniProt O43741)
active: [6] -0.484
inactive: [1] -0.08 | [2] -0.245 | [3] 0.021 | [4] -0.231 | [5] -0.154 | [7] 0.044 | [8] 0.051 | [9] -0.041 | [10] 0.143 | [11] 0.027 | [12] -0.01 | [13] -0.022 | [14] -0.184 | [15] -0.16 | [16] 0.082 | [17] 0.142 | [18] -0.034 | [19] -0.046 | [20] -0.02

PIP4K2A (UniProt P48426)
Sequence of UniProt P48426 (P48426 whole entry, looked up): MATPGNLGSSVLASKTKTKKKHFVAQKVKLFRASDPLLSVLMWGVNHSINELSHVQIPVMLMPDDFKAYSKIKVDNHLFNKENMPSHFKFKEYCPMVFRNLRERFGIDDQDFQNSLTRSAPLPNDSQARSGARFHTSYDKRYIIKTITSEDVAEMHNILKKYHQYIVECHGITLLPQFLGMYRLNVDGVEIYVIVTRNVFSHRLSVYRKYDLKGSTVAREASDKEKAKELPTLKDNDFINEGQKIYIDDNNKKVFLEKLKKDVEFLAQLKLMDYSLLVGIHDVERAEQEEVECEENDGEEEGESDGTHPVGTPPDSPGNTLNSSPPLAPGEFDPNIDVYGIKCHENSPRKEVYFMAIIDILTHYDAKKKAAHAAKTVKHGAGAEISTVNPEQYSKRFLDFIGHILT
inactive: [2] -0.032 | [3] 0.027 | [4] 0.013 | [5] -0.126 | [6] -0.084 | [7] -0.007 | [8] 0.042 | [9] 0.026 | [10] -0.052 | [11] 0.283 | [12] 0.103 | [13] 0.077 | [14] 0.065 | [15] 0.048 | [17] 0.037 | [18] 0.181 | [19] -0.081 | [20] -0.06
active: [1] 0.411 | [16] 0.588

POP1 (UniProt Q99575)
Sequence of UniProt Q99575 (Q99575 whole entry, looked up): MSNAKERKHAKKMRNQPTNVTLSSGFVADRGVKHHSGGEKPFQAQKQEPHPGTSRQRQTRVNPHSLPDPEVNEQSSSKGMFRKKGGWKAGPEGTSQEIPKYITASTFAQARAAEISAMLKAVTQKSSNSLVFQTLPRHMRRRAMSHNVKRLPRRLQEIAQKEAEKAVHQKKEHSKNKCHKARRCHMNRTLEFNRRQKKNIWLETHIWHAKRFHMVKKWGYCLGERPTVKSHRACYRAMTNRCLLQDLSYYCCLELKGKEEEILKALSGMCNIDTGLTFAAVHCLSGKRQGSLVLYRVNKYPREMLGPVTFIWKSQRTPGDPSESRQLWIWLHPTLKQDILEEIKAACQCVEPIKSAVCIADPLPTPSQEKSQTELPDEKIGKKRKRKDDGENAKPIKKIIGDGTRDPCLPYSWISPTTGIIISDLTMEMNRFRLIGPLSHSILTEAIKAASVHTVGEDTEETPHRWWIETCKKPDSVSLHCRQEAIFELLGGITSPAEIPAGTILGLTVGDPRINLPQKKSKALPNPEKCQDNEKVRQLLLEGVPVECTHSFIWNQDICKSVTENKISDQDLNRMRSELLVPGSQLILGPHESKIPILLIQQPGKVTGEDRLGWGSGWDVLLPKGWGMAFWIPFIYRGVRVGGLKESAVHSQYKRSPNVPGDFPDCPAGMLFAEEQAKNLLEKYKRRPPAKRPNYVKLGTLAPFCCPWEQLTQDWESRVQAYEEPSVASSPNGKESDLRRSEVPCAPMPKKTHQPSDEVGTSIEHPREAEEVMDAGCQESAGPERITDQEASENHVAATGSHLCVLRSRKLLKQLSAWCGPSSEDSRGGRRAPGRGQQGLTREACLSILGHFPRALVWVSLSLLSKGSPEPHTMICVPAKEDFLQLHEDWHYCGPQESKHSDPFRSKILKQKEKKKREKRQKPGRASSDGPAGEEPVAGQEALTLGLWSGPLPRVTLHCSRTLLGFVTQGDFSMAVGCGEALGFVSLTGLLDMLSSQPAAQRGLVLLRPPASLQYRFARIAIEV
inactive: [1] -0.034 | [2] 0.02 | [3] -0.023 | [4] -0.05 | [5] -0.005 | [6] 0.012 | [7] 0.009 | [8] -0.041 | [9] 0.016 | [10] 0.039 | [11] 0.019 | [12] 0.002 | [13] 0.074 | [14] -0.018 | [15] 0.039 | [16] -0.037 | [17] 0.042 | [18] 0.007 | [19] -0.036 | [20] -0.006

PDLIM7 (UniProt Q9NR12)
Sequence of UniProt Q9NR12 (Q9NR12 whole entry, looked up): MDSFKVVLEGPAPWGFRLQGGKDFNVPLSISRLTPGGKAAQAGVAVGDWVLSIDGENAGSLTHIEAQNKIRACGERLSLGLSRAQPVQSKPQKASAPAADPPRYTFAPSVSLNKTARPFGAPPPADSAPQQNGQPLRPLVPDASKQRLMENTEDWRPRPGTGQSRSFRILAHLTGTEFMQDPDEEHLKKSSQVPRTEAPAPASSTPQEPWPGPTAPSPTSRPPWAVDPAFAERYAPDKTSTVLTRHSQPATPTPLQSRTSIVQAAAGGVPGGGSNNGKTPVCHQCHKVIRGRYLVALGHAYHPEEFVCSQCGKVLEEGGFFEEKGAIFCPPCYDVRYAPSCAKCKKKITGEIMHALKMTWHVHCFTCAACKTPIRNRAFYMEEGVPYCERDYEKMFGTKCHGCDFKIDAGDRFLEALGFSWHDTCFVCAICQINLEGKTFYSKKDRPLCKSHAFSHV
inactive: [1] -0.01 | [2] -0.075 | [3] -0.002 | [4] -0.05 | [5] 0.019 | [6] 0.026 | [7] -0.002 | [8] 0.004 | [9] 0.012 | [10] -0.075 | [11] -0.01 | [12] 0.107 | [13] 0 | [14] -0.078 | [15] -0.036 | [16] -0.01 | [17] 0.006 | [18] -0.048 | [19] -0.091 | [20] -0.042

PSMD9 (UniProt O00233)
Sequence of UniProt O00233 (O00233 whole entry, looked up): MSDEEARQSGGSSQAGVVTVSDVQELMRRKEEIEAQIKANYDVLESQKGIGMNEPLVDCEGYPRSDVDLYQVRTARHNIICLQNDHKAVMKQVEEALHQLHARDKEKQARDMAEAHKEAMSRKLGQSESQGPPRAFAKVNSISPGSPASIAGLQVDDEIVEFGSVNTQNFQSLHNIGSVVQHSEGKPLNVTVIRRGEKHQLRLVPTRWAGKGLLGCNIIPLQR
inactive: [1] -0.041 | [2] -0.069 | [3] 0.022 | [4] -0.059 | [5] 0.038 | [6] -0.018 | [7] -0.03 | [8] -0.026 | [9] 0.001 | [10] 0.016 | [11] -0.038 | [12] 0.199 | [13] -0.011 | [14] 0.016 | [15] 0.037 | [16] 0.008 | [17] 0.018 | [18] 0.034 | [19] 0.04 | [20] 0.009

PHF5A (UniProt Q7RTV0)
Sequence of UniProt Q7RTV0 (Q7RTV0 whole entry, looked up): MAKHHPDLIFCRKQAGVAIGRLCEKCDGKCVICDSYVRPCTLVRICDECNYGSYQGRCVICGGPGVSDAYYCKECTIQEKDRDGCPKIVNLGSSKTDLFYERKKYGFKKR
inactive: [1] 0.013 | [2] 0.074 | [3] -0.061 | [4] -0.072 | [5] 0 | [6] -0.009 | [7] 0.043 | [8] -0.031 | [9] -0.093 | [10] 0.094 | [11] -0.097 | [12] -0.047 | [13] -0.018 | [14] 0.012 | [15] 0.102 | [16] 0.086 | [17] -0.031 | [18] 0.03 | [19] 0.031 | [20] -0.025

PEF1 (UniProt Q9UBV8)
Sequence of UniProt Q9UBV8 (Q9UBV8 whole entry, looked up): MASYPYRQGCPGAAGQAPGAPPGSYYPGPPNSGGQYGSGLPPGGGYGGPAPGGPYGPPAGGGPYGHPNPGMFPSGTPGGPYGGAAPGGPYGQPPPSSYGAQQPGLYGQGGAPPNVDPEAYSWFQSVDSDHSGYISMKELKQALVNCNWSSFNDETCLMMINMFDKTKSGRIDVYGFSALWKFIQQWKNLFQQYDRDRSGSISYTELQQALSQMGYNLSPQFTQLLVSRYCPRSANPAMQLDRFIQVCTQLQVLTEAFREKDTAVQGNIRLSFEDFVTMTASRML
inactive: [1] 0.119 | [2] 0.094 | [3] 0.059 | [4] -0.102 | [5] 0.103 | [6] -0.019 | [7] 0.06 | [8] 0.019 | [9] -0.091 | [10] 0.208 | [11] -0.106 | [12] 0.089 | [13] -0.005 | [14] 0.012 | [15] -0.047 | [16] -0.013 | [17] 0.132 | [18] 0.113 | [19] -0.126 | [20] 0.099

PCNT (UniProt O95613)
inactive: [1] 0.119 | [2] 0.023 | [3] 0.09 | [4] 0.153 | [5] -0.003 | [6] 0.06 | [7] 0.032 | [8] -0.006 | [9] -0.023 | [10] -0.099 | [11] -0.227 | [12] -0.324 | [13] -0.117 | [14] 0.045 | [15] 0.085 | [16] -0.002 | [17] -0.076 | [18] 0.107 | [19] 0.127 | [20] -0.004

POLR2A (UniProt P24928)
active: [6] 0.321 | [16] 0.511
inactive: [1] 0.027 | [2] 0.231 | [3] 0.049 | [4] 0.21 | [5] 0.06 | [7] -0.026 | [8] 0.023 | [9] -0.009 | [10] 0.006 | [11] -0.019 | [12] -0.014 | [13] -0.039 | [14] 0.24 | [15] -0.066 | [17] 0 | [18] -0.037 | [19] 0.004 | [20] 0.038

PEX11B (UniProt O96011)
Sequence of UniProt O96011 (O96011 whole entry, looked up, change not shown): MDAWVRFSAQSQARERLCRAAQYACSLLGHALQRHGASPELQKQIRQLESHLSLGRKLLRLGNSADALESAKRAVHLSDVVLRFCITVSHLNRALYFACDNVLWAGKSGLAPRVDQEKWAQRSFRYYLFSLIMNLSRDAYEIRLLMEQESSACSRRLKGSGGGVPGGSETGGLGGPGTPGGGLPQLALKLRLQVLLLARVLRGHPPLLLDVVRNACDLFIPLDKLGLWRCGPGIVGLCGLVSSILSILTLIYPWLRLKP
inactive: [1] -0.042 | [2] 0.02 | [3] 0.148 | [4] -0.012 | [5] 0.081 | [6] -0.073 | [7] 0.065 | [8] 0.014 | [9] 0.002 | [10] 0.07 | [11] -0.022 | [12] 0.081 | [13] 0.04 | [14] 0.041 | [15] -0.071 | [16] -0.043 | [17] 0.049 | [18] 0.01 | [19] -0.063 | [20] 0.058

PCLAF (UniProt Q15004)
Sequence of UniProt Q15004 (Q15004 whole entry, looked up): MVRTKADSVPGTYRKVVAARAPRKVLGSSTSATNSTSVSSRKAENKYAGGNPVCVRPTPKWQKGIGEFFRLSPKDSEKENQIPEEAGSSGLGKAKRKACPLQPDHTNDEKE
inactive: [1] -0.175 | [2] 0.027 | [3] -0.19 | [4] 0.052 | [5] -0.022 | [6] -0.07 | [7] -0.03 | [8] -0.097 | [9] 0.022 | [10] 0.079 | [11] -0.015 | [12] -0.1 | [13] -0.027 | [14] 0.105 | [15] 0.065 | [16] -0.081 | [17] -0.112 | [18] -0.069 | [19] -0.019 | [20] -0.095
